Experimental findings from PubChem BioAssay (NCI) are described below.

SMILES strings stand for the structures. Compounds without any hit were thinned out: in the full panel of roughly 83,000, 20% have a hit.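 Cells were grown in 96-well plates and exposed to the test compound at a single concentration for 48 hours; results are reported as percent growth, with values below 10 considered active.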 Unmarked numbers belong to inactive results. Calls of active or inactive are those of the source.

Some test systems named below: DU-145 prostate; K-562 leukemia; MALME-3M melanoma; RXF 393 renal; SF-268 CNS; SF-295 CNS; SF-539 CNS; UACC-257 melanoma; M14 melanoma; MDA-MB-231 breast.
What all share (test): NCI-60 one-dose screen, 48 h (100 = growth as untreated, 0 = no growth, -100 = all killed)
Conditions in all cases: 10 µM unless noted

As to `CC(C)=CCC/C(C)=C/C=N\N=C(/N)N[N+](=O)[O-]`, the growth in the experiment on DU-145 prostate is 102%; in the experiment on K-562 leukemia, 95.9%; in the experiment with MALME-3M melanoma, 93.5%; in the experiment with RXF 393 renal it was 122%; in the experiment on SF-268 CNS it was 93%; with SF-295 CNS it was 101%. Also, the figures for the growth with SF-539 CNS, with UACC-257 melanoma and in the experiment with M14 melanoma were 89.2%, 107% and 102%, respectively.
For `Cc1cc(N(CCCl)CCCl)ccc1/C=N\NC(=O)c1ccncc1`, the growth was 82.4% with DU-145 prostate; 85.2% in the experiment with K-562 leukemia; 96.4% with MDA-MB-231 breast; 91.7% in the experiment with RXF 393 renal; 70.7% with SF-268 CNS; 56.2% with SF-295 CNS. The results for the growth with SF-539 CNS, in the experiment with UACC-257 melanoma and with M14 melanoma were 60.3%, 79.8% and 90.4%, respectively.
For `CCOC(=O)c1c(C)n(Cc2ccccc2)c2cc(CN(C)C)c(O)cc12`, the growth in the experiment on DU-145 prostate is 79.9%; with K-562 leukemia, 29.3%; with MALME-3M melanoma, 103%; with RXF 393 renal, 66.9%; in the experiment on SF-268 CNS, 82.9%; in the experiment on SF-295 CNS, 43.6%. Also, the growth in the experiment on SF-539 CNS was 57.8%; with UACC-257 melanoma it was 81.8%; in the experiment on M14 melanoma it was 81.3%.
On to `C/C=C(\C)C(=O)O[C@@H]1C(O)[C@H]2OC(COC(=O)CCC(=O)CCCCCC[C@H](CCCCC)O[C@@H]3OC(C)[C@H](OC(C)=O)C(O)[C@H]3O2)[C@H]1OC(=O)/C=C/c1ccccc1` (stereo partly drawn), for which the growth in the experiment with DU-145 prostate was 22.5%; in the experiment on K-562 leukemia it was 30.2%; in the experiment with MALME-3M melanoma it was 14.9%; in the experiment with MDA-MB-231 breast, -5.32% (active); in the experiment on SF-268 CNS it was 18.1%; in the experiment with SF-295 CNS it was -33.6% (active). Further, the growth in the experiment on SF-539 CNS was -9.75% (active); with M14 melanoma, -13.1% (active).
In the case of `COC(=O)[C@@H](C)C[C@H](Cc1ccccc1)NC(=O)c1csc(CC[C@H](C(C)C)N(C)C(=O)[C@@H](NC(=O)[C@H]2CCCCN2C)C(C)C)n1`, the growth with DU-145 prostate is 10.8%; with K-562 leukemia, 6.9% (active); with MALME-3M melanoma it was 61.2%; in the experiment on MDA-MB-231 breast, 14.2%; with SF-268 CNS, 27%; in the experiment with SF-295 CNS, -6.82% (active). Also, the results for the growth with SF-539 CNS and with M14 melanoma were -9.08% (active) and -13.3% (active), respectively.
For `CCCCN1CCCC[C@@H]1C(=O)N[C@H](C(=O)N(C)[C@H](CCc1nc(C(=O)N[C@@H](Cc2ccccc2)C[C@H](C)C(=O)OC)cs1)C(C)C)[C@@H](C)CC`, the growth is 79.2% with DU-145 prostate; 34% in the experiment on K-562 leukemia; 48.5% in the experiment with MALME-3M melanoma; 59.6% in the experiment with MDA-MB-231 breast; 64.4% with SF-268 CNS; 26.3% in the experiment on SF-295 CNS. The values for the growth with SF-539 CNS and in the experiment with M14 melanoma were 84% and 48.6%, respectively.
Regarding `CC1(C)[C@H](O)[C@H](F)C[C@@]2(C)Oc3ccc(C(=O)Nc4ccc5c(c4)NC(=O)C54CCN(CCCCC#N)CC4)cc3C[C@H]12`, the growth in the experiment on DU-145 prostate is 48.5%; in the experiment with K-562 leukemia it was 2.93% (active); with MALME-3M melanoma, 13.5%; in the experiment on MDA-MB-231 breast, 28.8%; with SF-268 CNS, 43.6%; in the experiment on SF-295 CNS, -59.6% (active). For the same compound, the growth was 8.86% (active) in the experiment with SF-539 CNS and -6.54% (active) in the experiment on M14 melanoma.
As for `COC(=O)C1CCC(NC(=O)c2csc([C@@H](C[C@H](C(C)C)N(C)C(=O)[C@@H](NC(=O)[C@H]3CCCCN3C)C(C)C)OC(C)=O)n2)CC1` (stereo partly drawn), the growth was 9.8% (active) in the experiment with DU-145 prostate; 10% in the experiment with K-562 leukemia; 57.8% with MALME-3M melanoma; 12.1% in the experiment on MDA-MB-231 breast; 22.6% in the experiment on SF-268 CNS; 2.5% (active) with SF-295 CNS. In addition, the growth is -10.1% (active) with SF-539 CNS and 1.47% (active) in the experiment on M14 melanoma.
As for `COC(=O)CC12CC(NC(=O)c3csc([C@@H](C[C@H](C(C)C)N(C)C(=O)[C@@H](NC(=O)[C@H]4CCCCN4C)C(C)C)OC(C)=O)n3)(C1)C2`, the growth with DU-145 prostate is 14%; in the experiment with K-562 leukemia, 9.94% (active); with MALME-3M melanoma, 51%; with MDA-MB-231 breast it was 6.67% (active); in the experiment on SF-268 CNS, 26.1%; in the experiment with SF-295 CNS, -7.27% (active). Further, the values for the growth in the experiment with SF-539 CNS and in the experiment on M14 melanoma were -12.8% (active) and 7% (active), respectively.
As for `Clc1ccc(COC(Cn2ccnc2)c2ccc(Cl)cc2Cl)cc1` (stereo not drawn), the growth was 71.6% in the experiment on DU-145 prostate; -4.49% (active) with K-562 leukemia; 42.9% in the experiment with MALME-3M melanoma; 57.6% with MDA-MB-231 breast; 52.1% in the experiment on SF-268 CNS; 17.9% with SF-295 CNS. Moreover, the results for the growth with SF-539 CNS, with UACC-257 melanoma and in the experiment on M14 melanoma were 87.7%, 61.9% and 58.9%, respectively.
Consider `COc1cccc(C=NC(Cc2cnc[nH]2)C(=O)O)c1O` (stereo not drawn), for which the growth is 121% in the experiment with DU-145 prostate; 135% in the experiment with K-562 leukemia; 102% with MDA-MB-231 breast; 3.56% (active) in the experiment on RXF 393 renal; 112% with SF-268 CNS; 70.3% in the experiment on SF-295 CNS. Further, the growth in the experiment with SF-539 CNS was 93.1%; in the experiment on UACC-257 melanoma, 46.7%; with M14 melanoma, 89.7%.
`O=C(Nc1ccc([As]=[As]c2ccc(NC(=O)c3ccccc3)cc2)cc1)c1ccccc1` (stereo not drawn): the growth was -96% (active) in the experiment with DU-145 prostate; -16.8% (active) in the experiment with K-562 leukemia; -80.5% (active) with MALME-3M melanoma; -97.8% (active) with RXF 393 renal; -91.4% (active) with SF-268 CNS; -52.7% (active) in the experiment with SF-295 CNS. The growth is -90.9% (active) with SF-539 CNS, -87% (active) with UACC-257 melanoma and -89% (active) in the experiment with M14 melanoma.
In the case of `c1ccc(Nc2nc(-c3ccccc3)c[se]2)cc1`, the growth in the experiment on DU-145 prostate was 98.4%; in the experiment on K-562 leukemia it was 80.1%; with MALME-3M melanoma, 78.6%; in the experiment with MDA-MB-231 breast it was 64.3%; in the experiment on SF-268 CNS, 95.7%; with SF-295 CNS, 93%. The results for the growth in the experiment with SF-539 CNS, in the experiment with UACC-257 melanoma and in the experiment with M14 melanoma were 93.7%, 98.6% and 87.3%, respectively.
As for `COC(=O)[C@@H](C)C[C@H](Cc1cn(C)c2ccccc12)NC(=O)c1csc([C@@H](C[C@H](C(C)C)N(C)C(=O)[C@@H](NC(=O)[C@H]2CCCCN2C)C(C)C)OC(C)=O)n1`, the growth with DU-145 prostate was 12.4%; with K-562 leukemia, 6.65% (active); with MALME-3M melanoma, 50.4%; with MDA-MB-231 breast, 5.09% (active); in the experiment with SF-268 CNS, 16.6%; in the experiment with SF-295 CNS, -0.0499% (active). Also, the figures for the growth in the experiment on SF-539 CNS and in the experiment with M14 melanoma were -8.57% (active) and -10.2% (active), respectively.
For `ClCCN(CCCl)c1nc(Cl)c(C2CC(c3ccccc3)=NN2c2cc(Cl)cc(Cl)c2)s1` (stereo not drawn), the growth with DU-145 prostate was 107%; in the experiment with K-562 leukemia, 99.1%; in the experiment on MALME-3M melanoma it was 103%; with MDA-MB-231 breast it was 98.7%; in the experiment on SF-268 CNS it was 96.7%; in the experiment on SF-295 CNS, 107%. For the same compound, the results for the growth with SF-539 CNS, in the experiment on UACC-257 melanoma and with M14 melanoma were 101%, 95.9% and 108%, respectively.
